# Mtb FBA inh: Mtb fructose-bisphosphate aldolase inhibition; P9WQA3; purified M. tuberculosis FBA, fluorescence read-out; inhibition, % at 1 µM; 360,000 compounds, 2.3% hits; AID 588726;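 further: 0% = vehicle and 100% = reference inhibitor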
# Bead autofluor: counter-screen for toxin protease inhibitors: compound fluorescence; compound autofluorescence counterscreen, microsphere flow cytometry; stronger effect = higher value; fluorescence intensity (no concentration beside the values); 360,000 compounds, 3.1% hits; AID 624483; in the data active means fluorescence intensity above about 16000; inconclusive means no clear call, values can overlap the other calls
# Anthrax LF inh2: blocks Bacillus anthracis lethal factor protease. inhibition, % at 10 µM. multiplex microsphere protease cleavage assay, LF. P15917. 360,000 compounds, 0.12% hits; in the data active means inhibition above about 30%; inconclusive means no clear call, values can overlap the other calls; further: plate controls were buffer without enzyme for full effect and enzyme alone for no effect
# Target sequence (P15917 whole entry, looked up): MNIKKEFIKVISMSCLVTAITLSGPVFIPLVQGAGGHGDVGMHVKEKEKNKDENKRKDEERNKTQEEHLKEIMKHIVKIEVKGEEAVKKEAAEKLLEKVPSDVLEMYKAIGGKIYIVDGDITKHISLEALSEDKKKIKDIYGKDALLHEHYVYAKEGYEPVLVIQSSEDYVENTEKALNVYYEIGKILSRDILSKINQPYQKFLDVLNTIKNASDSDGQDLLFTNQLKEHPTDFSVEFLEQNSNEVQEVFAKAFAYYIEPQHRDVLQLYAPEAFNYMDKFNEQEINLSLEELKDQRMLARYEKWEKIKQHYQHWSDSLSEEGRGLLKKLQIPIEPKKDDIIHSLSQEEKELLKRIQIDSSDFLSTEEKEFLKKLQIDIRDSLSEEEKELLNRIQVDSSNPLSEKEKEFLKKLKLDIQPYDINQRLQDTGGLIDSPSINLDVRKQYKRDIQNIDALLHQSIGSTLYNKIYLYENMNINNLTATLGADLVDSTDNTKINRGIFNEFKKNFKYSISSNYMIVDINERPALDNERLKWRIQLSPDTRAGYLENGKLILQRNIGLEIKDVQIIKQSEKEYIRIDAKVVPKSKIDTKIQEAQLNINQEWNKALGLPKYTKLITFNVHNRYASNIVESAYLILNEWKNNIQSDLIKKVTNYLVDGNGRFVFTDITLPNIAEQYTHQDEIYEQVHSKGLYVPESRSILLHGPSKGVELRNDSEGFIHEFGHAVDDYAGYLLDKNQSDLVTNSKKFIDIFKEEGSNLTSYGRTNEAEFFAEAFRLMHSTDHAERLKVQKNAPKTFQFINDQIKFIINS
# GDH-TPI counter-1: inhibits GDH-TPI coupling enzymes, artifact for Mtb FBA screen; GDH-TPI coupled enzyme counterscreen, NADH absorbance; inhibition, % at 4.8 µM; 360,000 compounds, 1.2% hits; in the data active means inhibition above about 30%;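 further: 0% = DMSO wells and 100% = wells lacking the enzyme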
# BoNT A protease: BoNT A light chain protease inhibition. multiplex microsphere protease substrate cleavage, flow cytometry. inhibition, % at 10 µM. 360,000 compounds, 0.17% hits. AID 588499; in the data active means inhibition above about 30%; inconclusive means no clear call, values can overlap the other calls; further: plate controls were buffer without enzyme for full effect and enzyme alone for no effect
# BoNT-F LC inh: blocks Botulinum neurotoxin F light chain protease | AID 588497 | Multiplex microsphere protease cleavage assay, flow cytometry | inhibition, % at 10 µM | 360,000 compounds, 0.22% hits; in the data active means inhibition above about 35%, passing the limit was not always enough; inconclusive means no clear call, values can overlap the other calls; further: plate controls were buffer without enzyme for full effect and enzyme alone for no effect
# Mtb FBA inh conf: Mtb FBA inhibition, confirmed | shares compounds with Mtb FBA inh | purified M. tuberculosis FBA, fluorescence read-out | inhibition, % at 1 µM | 5,600 compounds, 78% hits;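 further: 0% = vehicle wells and 100% = reference inhibitor wells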
# GDH-TPI counter-2: inhibits GDH-TPI coupling enzymes, flagging Mtb FBA hits | shares compounds with Mtb FBA inh | GDH-TPI coupled enzyme counterscreen, fluorescence | inhibition, % at 1 µM | 5,600 compounds, 81% hits; in the data active means inhibition above about 10%
# Active calls of the source: *; ? = inconclusive; nt = not tested or not shown; + = active, no number. A selection: hits, their analogues and other compounds. The true share with any hit is near 6.6%. Unless noted, no stated cut-off is given here; in the data, active means inhibition above about 27%; inactive means the rest.
SMILES,Mtb FBA inh,Bead autofluor,Anthrax LF inh2,GDH-TPI counter-1,BoNT A protease,BoNT-F LC inh,Mtb FBA inh conf,GDH-TPI counter-2
O=C(NCc1ccccc1CN1CCCC1)c1ccc(Cl)c(S(=O)(=O)N2CCCC2)c1,7,8665,-9,8,-7,3,nt,nt
CCOc1ccc(-c2noc(CCCC(=O)NC3CCCCC3)n2)cc1OC,-2,3690,8,-8,0,11,nt,nt
COc1ccc2oc(C(=O)OCC(=O)Nc3ccccc3OC)c(C)c2c1,16,4921,-1,12,1,?,nt,nt
O=C(/C=C/c1cccs1)NC(=S)NNC(=O)c1ccccc1O,28*,3391,1,25,-1,-3,-1,3
c1ccc2cc3[nH]c(CN4CCOCC4)nc3cc2c1,103*,2896,3,7,0,-6,8,-6
CCCCCCCCN1C(=O)[C@H](CC(=O)NCCCCc2ccccc2)C[C@@]2(C(=O)OCC)CCCC=C12,nt,3968,-7,nt,0,-4,nt,nt
Cc1c(C)c2ccc(OCC(=O)NC3CCN(Cc4ccccc4)CC3)cc2oc1=O,39*,5978,-1,13,2,1,50*,39*
Cc1oc2c(c(C)cc3oc(=O)c(CC(=O)N[C@H](C(=O)O)C(C)C)c(C)c32)c1C,21,4267,-9,4,-2,-16,nt,nt
COc1cccc(/C=N/NC(=O)CC2C(=O)NN=C2C)c1OC (centres undefined),12,3409,0,12,1,-6,nt,nt
O=C(OCc1ccccc1)N1CCCC1/C=C/CN1CCOCC1 (centres undefined),4,1947,0,9,0,1,nt,nt
CC(Sc1nnc(CC(=O)Nc2ccccc2F)n1C)C(=O)Nc1nccs1 (centres undefined),-2,3870,5,12,-1,9,nt,nt
CCCCN(C)C(=O)CCC(=O)Nc1ccc2nc(N3CCN(C)CC3)cc(C)c2c1,28*,3251,-5,25,0,2,61*,57*
CCN1C(=O)N(CC)C2C1N(CO)C(=O)N2CO (centres undefined),1,3994,4,3,-1,1,nt,nt
Cc1ccc(C(c2nc3ccccc3[nH]2)n2c(-c3ccccc3)nc3ccccc32)cc1 (centres undefined),28*,5351,6,nt,0,-9,8,-1
COc1ccc(-c2csc(-c3ccc(C(=O)O)cc3)n2)cc1,49*,2100,1,22,1,7,58*,43*
Cn1ccc2c(-c3cccc4ccccc34)cc3c(c21)C1CCC3O1 (centres undefined),58*,4389,5,nt,0,6,60*,42*
CSc1nc2ccc(NS(=O)(=O)c3ccc(Cl)s3)cc2s1,2,4394,1,7,0,0,nt,nt
Cc1ccc(NC(=O)c2cc(F)c(F)cc2Cl)nc1,82*,4714,-5,-1,0,-6,136*,124*
COc1ccc(S(=O)Cc2ccc(C(=O)NCc3cccc(OC)c3)o2)cc1 (centres undefined),29*,5338,2,-4,1,-4,58*,42*
CCCCn1c(-c2ccc(OC)cc2)nc2c(=O)n(C)c(=O)[nH]c21,58*,3372,8,-4,-3,2,107*,106*
CCOC(=O)N1CCC(NC(=O)CCc2c(C)nc3c(c(C)nn3-c3ccccc3)c2C)CC1,4,4198,-14,15,-2,-6,nt,nt
CCOC(=O)N1CCN(C(=O)COC(=O)c2oc3ccc(OC)cc3c2C)CC1,48*,5777,-3,-1,-1,-2,+,+
COc1ccc(NC(=O)CSCC(=O)N2CCN(C(=O)c3ccco3)CC2)cc1,-2,3689,-6,-12,0,-9,nt,nt
O=C(O)CNS(=O)(=O)c1ccc2c3c(cccc13)C(=O)N2,37*,nt,nt,16,nt,nt,+,145*
CCN(CC)C(=O)c1ccc(NS(=O)(=O)c2ccccc2)cc1,0,3742,2,-6,1,6,nt,nt
SMILES,Mtb FBA inh,Bead autofluor,Anthrax LF inh2,GDH-TPI counter-1,BoNT A protease,BoNT-F LC inh,Mtb FBA inh conf,GDH-TPI counter-2
Cc1cccc(-n2nc(C)c3c(C(=O)O)cc(-c4cccs4)nc32)c1,62*,4197,-6,18,-1,-5,149*,135*
N#Cc1c(C#N)c(-c2ccccc2)n(-c2ccccc2)c1N,27,2722,-3,-5,-1,-10,nt,nt
CCOC(=O)NN1C(=O)c2ccccc2NC1c1ccccc1F (centres undefined),37*,3240,-3,2,-1,-4,51*,32*
Cc1nc2cc(-c3ccccc3)nn2c(C)c1CCC(=O)N1CCN(c2ccccc2)CC1,3,5145,-2,22,-1,-5,nt,nt
CNc1oc(-c2ccco2)nc1C#N,68*,3245,-4,9,0,-9,46*,45*
CC(C)Oc1ccc(S(=O)(=O)N2CCCCC2)cc1NC(=O)C1=NN(c2ccccc2)C(=O)CC1,-4,3653,-6,8,0,0,nt,nt
Cc1ccc(C(=O)CN2CCN(c3ccccn3)CC2)c(C)c1,5,4308,-4,0,-4,-18,nt,nt
CCn1c(CO)nc2c1c(=O)[nH]c(=O)n2Cc1ccccc1,9,3869,-20,-5,2,-6,nt,nt
CC(C)c1ccc(/C=C/C2=NNC(=O)CC2)cc1,0,3558,-8,9,0,-3,nt,nt
Cn1ccc2c(-c3cccnc3)cc3c(c21)C1CCC3O1 (centres undefined),3,4522,-8,nt,1,-3,nt,nt
CCN(CC)c1ccc2cc(-c3nnc(-c4ccccc4)o3)c(=O)oc2c1,34*,4020,10,-4,8,18,146*,105*
COc1cc(C(=O)NCc2ccc(-c3nc4ccccc4s3)cc2)cc(OC)c1OC,-3,3193,-1,4,-2,-9,nt,nt
CCOc1ccccc1NC(=O)N1CCC(c2nc3ccc(C)cc3[nH]2)CC1,4,11879,0,-9,-1,-10,nt,nt
Cc1ccc(C(=O)NCCc2cccs2)cc1,1,1988,-1,13,0,-1,nt,nt
CCOC(=O)Cc1c(C)nc2c(-c3ccccc3)c[nH]n2c1=O,85*,5089,5,19,0,3,176*,172*
Cc1cc(OC(C)C(=O)NCc2cccnc2)c2c3c(c(=O)oc2c1)CCC3 (centres undefined),21,5923,-1,6,0,3,nt,nt
CC(C)C[C@H]1CN(CCCC[C@H]2CNC(=O)C(=O)N2CC2CCCCC2)C(=O)C(=O)N1CCc1ccccc1,nt,5178,-1,nt,1,12,nt,nt
COc1ccc(Cc2[nH]n3c(=O)cc(C)nc3c2-c2ccccc2)cc1,27*,2748,-1,0,0,-9,157*,147*

# Screening data from PubChem BioAssay.
